# Measurements reported in the supplement of paper PMC4466140.
# Molecular target: ScBbc1
# Assay: SPOT peptide array binding signal intensity (averaged, normalized) (arbitrary units (background-subtracted, floor 0; scale differs between SH3 domains)); higher = stronger binding of the SH3 domain to the peptide
# Method in brief: (§1)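 The binding signal is the normalized, background-subtracted spot intensity averaged over replicates; its arbitrary units differ between domains. It was obtained by incubating 10 μg/ml GST-fused SH3 domains from four yeast species overnight at 4°C in TBS-based blocking buffer on cellulose membranes with synthetic 15-mer peptides, cysteines replaced by serines, then detecting with anti-GST antibody, HRP anti-mouse secondary and luminol.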
row,Binder,SPOT peptide array binding signal intensity
1,TKPTPPPKPSHLKPK,≤ 0

# Molecular target: ScBem1-D1
# Assay: as above
# Method in brief: as §1
row,Binder,SPOT peptide array binding signal intensity
1,TKPTPPPKPSHLKPK,1.5

# Molecular target: ScBzz1-D1
# Assay: as above
# Method in brief: as §1
row,Binder,SPOT peptide array binding signal intensity
1,TKPTPPPKPSHLKPK,4

# Molecular target: ScBzz1-D2
# Assay: as above
# Method in brief: as §1
row,Binder,SPOT peptide array binding signal intensity
1,TKPTPPPKPSHLKPK,59.5

# Molecular target: ScCyk3
# Assay: as above
# Method in brief: as §1
row,Binder,SPOT peptide array binding signal intensity
1,TKPTPPPKPSHLKPK,≤ 0

# Molecular target: ScFus1
# Assay: as above
# Method in brief: as §1
row,Binder,SPOT peptide array binding signal intensity
1,TKPTPPPKPSHLKPK,7.5

# Molecular target: ScHof1
# Assay: as above
# Method in brief: as §1
row,Binder,SPOT peptide array binding signal intensity
1,TKPTPPPKPSHLKPK,2

# Molecular target: ScHse1
# Assay: as above
# Method in brief: as §1
row,Binder,SPOT peptide array binding signal intensity
1,TKPTPPPKPSHLKPK,4

# Molecular target: ScLsb1
# Assay: as above
# Method in brief: as §1
row,Binder,SPOT peptide array binding signal intensity
1,TKPTPPPKPSHLKPK,0.5

# Molecular target: ScLsb2
# Assay: as above
# Method in brief: as §1
row,Binder,SPOT peptide array binding signal intensity
1,TKPTPPPKPSHLKPK,≤ 0

# Molecular target: ScLsb3
# Assay: as above
# Method in brief: as §1
row,Binder,SPOT peptide array binding signal intensity
1,TKPTPPPKPSHLKPK,1800

# Molecular target: ScLsb4
# Assay: as above
# Method in brief: as §1
row,Binder,SPOT peptide array binding signal intensity
1,TKPTPPPKPSHLKPK,≤ 0

# Molecular target: ScMyo3
# Assay: as above
# Method in brief: as §1
row,Binder,SPOT peptide array binding signal intensity
1,TKPTPPPKPSHLKPK,0.5

# Molecular target: ScMyo5
# Assay: as above
# Method in brief: as §1
row,Binder,SPOT peptide array binding signal intensity
1,TKPTPPPKPSHLKPK,≤ 0

# Molecular target: ScNbp2
# Assay: as above
# Method in brief: as §1
row,Binder,SPOT peptide array binding signal intensity
1,TKPTPPPKPSHLKPK,13

# Molecular target: ScPex13
# Assay: as above
# Method in brief: as §1
row,Binder,SPOT peptide array binding signal intensity
1,TKPTPPPKPSHLKPK,981

# Molecular target: ScRvs167
# Assay: as above
# Method in brief: as §1
row,Binder,SPOT peptide array binding signal intensity
1,TKPTPPPKPSHLKPK,4.17

# Molecular target: ScSho1
# Assay: as above
# Method in brief: as §1
row,Binder,SPOT peptide array binding signal intensity
1,TKPTPPPKPSHLKPK,1320

# Molecular target: ScSla1-D1-D2
# Assay: as above
# Method in brief: as §1
row,Binder,SPOT peptide array binding signal intensity
1,TKPTPPPKPSHLKPK,11

# Molecular target: ScSla1-D3
# Assay: as above
# Method in brief: as §1
row,Binder,SPOT peptide array binding signal intensity
1,TKPTPPPKPSHLKPK,1.75

# Molecular target: SpAbp1-D1
# Assay: as above
# Method in brief: as §1
row,Binder,SPOT peptide array binding signal intensity
1,TKPTPPPKPSHLKPK,481

# Molecular target: SpBbc1
# Assay: as above
# Method in brief: as §1
row,Binder,SPOT peptide array binding signal intensity
1,TKPTPPPKPSHLKPK,0.5

# Molecular target: SpBzz1-D1
# Assay: as above
# Method in brief: as §1
row,Binder,SPOT peptide array binding signal intensity
1,TKPTPPPKPSHLKPK,344

# Molecular target: SpBzz1-D2
# Assay: as above
# Method in brief: as §1
row,Binder,SPOT peptide array binding signal intensity
1,TKPTPPPKPSHLKPK,≤ 0

# Molecular target: SpCyk3
# Assay: as above
# Method in brief: as §1
row,Binder,SPOT peptide array binding signal intensity
1,TKPTPPPKPSHLKPK,≤ 0

# Molecular target: SpHof1
# Assay: as above
# Method in brief: as §1
row,Binder,SPOT peptide array binding signal intensity
1,TKPTPPPKPSHLKPK,2

# Molecular target: SpHof1-2
# Assay: as above
# Method in brief: as §1
row,Binder,SPOT peptide array binding signal intensity
1,TKPTPPPKPSHLKPK,≤ 0

# Molecular target: SpHof1-3
# Assay: as above
# Method in brief: as §1
row,Binder,SPOT peptide array binding signal intensity
1,TKPTPPPKPSHLKPK,64

# Molecular target: SpHse1
# Assay: as above
# Method in brief: as §1
row,Binder,SPOT peptide array binding signal intensity
1,TKPTPPPKPSHLKPK,9.25

# Molecular target: SpLsb1
# Assay: as above
# Method in brief: as §1
row,Binder,SPOT peptide array binding signal intensity
1,TKPTPPPKPSHLKPK,251

# Molecular target: SpLsb4
# Assay: as above
# Method in brief: as §1
row,Binder,SPOT peptide array binding signal intensity
1,TKPTPPPKPSHLKPK,43.5

# Molecular target: SpMyo1
# Assay: as above
# Method in brief: as §1
row,Binder,SPOT peptide array binding signal intensity
1,TKPTPPPKPSHLKPK,≤ 0

# Molecular target: SpNbp2
# Assay: as above
# Method in brief: as §1
row,Binder,SPOT peptide array binding signal intensity
1,TKPTPPPKPSHLKPK,2.5

# Molecular target: SpPex13
# Assay: as above
# Method in brief: as §1
row,Binder,SPOT peptide array binding signal intensity
1,TKPTPPPKPSHLKPK,7

# Molecular target: SpRvs167
# Assay: as above
# Method in brief: as §1
row,Binder,SPOT peptide array binding signal intensity
1,TKPTPPPKPSHLKPK,142

# Molecular target: SpSla1-D1-D2
# Assay: as above
# Method in brief: as §1
row,Binder,SPOT peptide array binding signal intensity
1,TKPTPPPKPSHLKPK,≤ 0

# Molecular target: SpSla1-D3
# Assay: as above
# Method in brief: as §1
row,Binder,SPOT peptide array binding signal intensity
1,TKPTPPPKPSHLKPK,2.5
